{"source": "the supplement of paper PMC11006884", "note": "Targets with a hit are over-represented here; the source holds about 6,500 in all. About 2% of all pairs of compound and target were hits. Unmarked numbers belong to inactive results."}
{"compound": "COC(=O)C#Cc1ccccc1 [methyl 3-phenylpropiolate]", "test": "log2 ratio of iodoacetamide-alkyne labeling of the cysteine site, DMSO over compound (competition); higher = stronger covalent engagement of the cysteine by the compound, active = 1 or more", "conditions": "500 µM; treatment time 1 h; system: HEK293T cell lysate", "procedure,_shortened": "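HEK293T lysate (2 mg/mL) was treated with DMSO or electrophile (500 µM, 1 h, ambient temperature), then iodoacetamide alkyne (1 h), clicked to sCIP-TMT reagents, pooled, trypsin-digested overnight at 37 °C, streptavidin-enriched and acid-eluted. Peptides were run on Orbitrap Eclipse LC-MS/MS with FAIMS and quantified in FragPipe. The log2 competition ratio per cysteine is mean control-channel over mean compound-channel reporter intensity. Duplicate channels and three replicates were used, and cysteines quantified in only one replicate were excluded.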"}
{"target": "UniProt O94822_C186", "log2 ratio of iodoacetamide-alkyne labeling": -0.317}
{"target": "UniProt O75153_C88", "log2 ratio of iodoacetamide-alkyne labeling": 0.201}
{"target": "RECQL5 C664 (UniProt O94762)", "log2 ratio of iodoacetamide-alkyne labeling": "1.47 (active)"}
{"target": "NVL C550 (UniProt O15381)", "log2 ratio of iodoacetamide-alkyne labeling": -0.302}
{"target": "SIVA1 C6 (UniProt O15304)", "log2 ratio of iodoacetamide-alkyne labeling": "1.88 (active)"}
{"target": "ANKRD28 C701 (UniProt O15084)", "log2 ratio of iodoacetamide-alkyne labeling": 0.336}
{"target": "EIF3D C437 (UniProt O15371)", "log2 ratio of iodoacetamide-alkyne labeling": -0.116}
{"target": "NVL C192 (UniProt O15381)", "log2 ratio of iodoacetamide-alkyne labeling": 0.306}
{"target": "UniProt O43598_C26", "log2 ratio of iodoacetamide-alkyne labeling": 0.038}
{"target": "POM121C C438 (UniProt A8CG34)", "log2 ratio of iodoacetamide-alkyne labeling": "1.04 (active)"}
{"target": "NMT2 C104 (UniProt O60551)", "log2 ratio of iodoacetamide-alkyne labeling": 0.453}
{"target": "DVL2 C412 (UniProt O14641)", "log2 ratio of iodoacetamide-alkyne labeling": 0.134}
{"target": "EIF3G C139 (UniProt O75821)", "log2 ratio of iodoacetamide-alkyne labeling": 0.259}
{"target": "PRPF6 C698 (UniProt O94906)", "log2 ratio of iodoacetamide-alkyne labeling": 0.0824}
{"target": "HGS C166 (UniProt O14964)", "log2 ratio of iodoacetamide-alkyne labeling": 0.319}
{"target": "NUP155 C704 (UniProt O75694)", "log2 ratio of iodoacetamide-alkyne labeling": 0.168}
{"target": "NVL C626 (UniProt O15381)", "log2 ratio of iodoacetamide-alkyne labeling": 0.651}
{"target": "GTPBP1 C669 (UniProt O00178)", "log2 ratio of iodoacetamide-alkyne labeling": "1.13 (active)"}
{"target": "HEXIM1 C84 (UniProt O94992)", "log2 ratio of iodoacetamide-alkyne labeling": "1.3 (active)"}
{"target": "IGF2BP3 C546 (UniProt O00425)", "log2 ratio of iodoacetamide-alkyne labeling": 0.284}
{"target": "ANKRD17 C58 (UniProt O75179)", "sequence (O75179 whole entry, looked up)": "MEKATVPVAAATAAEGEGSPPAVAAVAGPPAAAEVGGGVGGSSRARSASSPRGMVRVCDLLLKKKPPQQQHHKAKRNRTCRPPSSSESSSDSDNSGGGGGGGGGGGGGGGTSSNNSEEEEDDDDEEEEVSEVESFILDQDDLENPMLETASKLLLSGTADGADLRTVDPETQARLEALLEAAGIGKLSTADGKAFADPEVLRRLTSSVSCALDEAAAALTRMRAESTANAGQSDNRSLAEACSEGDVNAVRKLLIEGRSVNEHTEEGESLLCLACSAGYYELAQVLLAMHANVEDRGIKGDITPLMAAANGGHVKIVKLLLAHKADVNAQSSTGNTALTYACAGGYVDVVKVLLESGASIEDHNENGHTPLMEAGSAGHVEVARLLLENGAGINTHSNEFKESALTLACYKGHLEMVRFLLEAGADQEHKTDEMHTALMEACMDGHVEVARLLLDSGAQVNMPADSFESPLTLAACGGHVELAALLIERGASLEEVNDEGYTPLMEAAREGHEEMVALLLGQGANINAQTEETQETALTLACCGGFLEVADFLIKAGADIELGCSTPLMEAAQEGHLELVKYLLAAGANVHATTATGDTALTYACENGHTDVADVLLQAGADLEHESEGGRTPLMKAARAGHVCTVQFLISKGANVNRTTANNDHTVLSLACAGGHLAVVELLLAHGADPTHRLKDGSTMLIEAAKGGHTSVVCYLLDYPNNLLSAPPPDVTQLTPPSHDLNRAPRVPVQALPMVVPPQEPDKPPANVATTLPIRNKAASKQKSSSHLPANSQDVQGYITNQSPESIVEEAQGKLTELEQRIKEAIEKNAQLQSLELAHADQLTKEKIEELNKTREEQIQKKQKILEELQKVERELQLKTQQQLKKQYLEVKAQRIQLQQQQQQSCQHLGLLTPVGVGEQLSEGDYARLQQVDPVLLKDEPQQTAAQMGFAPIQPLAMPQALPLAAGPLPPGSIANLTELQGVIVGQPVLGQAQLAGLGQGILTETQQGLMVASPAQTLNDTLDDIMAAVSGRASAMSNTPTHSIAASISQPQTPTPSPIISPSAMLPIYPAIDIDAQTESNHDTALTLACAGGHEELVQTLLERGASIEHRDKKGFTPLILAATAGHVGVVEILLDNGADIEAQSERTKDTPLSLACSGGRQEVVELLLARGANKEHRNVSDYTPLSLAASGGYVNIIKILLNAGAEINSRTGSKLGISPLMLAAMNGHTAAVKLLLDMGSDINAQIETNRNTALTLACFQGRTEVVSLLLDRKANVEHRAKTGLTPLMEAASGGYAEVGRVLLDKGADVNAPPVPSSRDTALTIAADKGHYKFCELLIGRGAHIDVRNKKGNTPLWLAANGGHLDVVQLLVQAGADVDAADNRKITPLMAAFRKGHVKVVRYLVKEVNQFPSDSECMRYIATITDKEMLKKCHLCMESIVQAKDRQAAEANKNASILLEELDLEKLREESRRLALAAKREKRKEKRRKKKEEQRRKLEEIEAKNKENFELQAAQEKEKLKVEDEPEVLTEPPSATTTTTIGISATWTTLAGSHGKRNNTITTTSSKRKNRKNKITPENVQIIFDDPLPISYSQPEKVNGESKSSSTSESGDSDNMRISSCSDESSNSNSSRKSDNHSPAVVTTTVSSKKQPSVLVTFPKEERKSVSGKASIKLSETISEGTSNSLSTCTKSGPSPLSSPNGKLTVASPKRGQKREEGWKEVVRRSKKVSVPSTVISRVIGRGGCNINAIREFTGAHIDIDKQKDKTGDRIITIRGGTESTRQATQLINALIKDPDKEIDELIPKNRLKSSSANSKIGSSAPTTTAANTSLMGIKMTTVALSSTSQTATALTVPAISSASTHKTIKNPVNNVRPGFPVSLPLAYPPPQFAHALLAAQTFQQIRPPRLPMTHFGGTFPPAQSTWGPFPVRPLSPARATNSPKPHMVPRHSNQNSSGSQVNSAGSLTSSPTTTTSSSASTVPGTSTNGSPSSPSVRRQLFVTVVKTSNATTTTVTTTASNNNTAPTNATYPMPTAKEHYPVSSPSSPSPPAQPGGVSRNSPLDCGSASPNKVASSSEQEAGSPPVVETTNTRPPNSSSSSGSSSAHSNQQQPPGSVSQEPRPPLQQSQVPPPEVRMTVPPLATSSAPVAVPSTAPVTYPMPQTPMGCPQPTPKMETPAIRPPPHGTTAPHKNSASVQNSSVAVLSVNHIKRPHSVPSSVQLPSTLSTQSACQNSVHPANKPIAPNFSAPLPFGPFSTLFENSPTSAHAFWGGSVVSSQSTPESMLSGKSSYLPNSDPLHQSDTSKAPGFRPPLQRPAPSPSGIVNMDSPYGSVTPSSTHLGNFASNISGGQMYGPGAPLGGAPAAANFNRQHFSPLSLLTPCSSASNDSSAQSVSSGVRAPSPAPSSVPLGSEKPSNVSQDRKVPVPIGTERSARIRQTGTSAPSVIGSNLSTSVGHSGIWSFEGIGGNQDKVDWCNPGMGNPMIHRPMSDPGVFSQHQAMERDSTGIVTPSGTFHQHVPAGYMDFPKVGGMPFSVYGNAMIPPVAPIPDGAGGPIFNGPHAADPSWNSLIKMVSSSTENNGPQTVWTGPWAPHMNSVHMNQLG", "log2 ratio of iodoacetamide-alkyne labeling": "1.35 (active)"}
{"target": "TRAFD1 C476 (UniProt O14545)", "log2 ratio of iodoacetamide-alkyne labeling": "1.55 (active)"}
{"target": "EXOC5 C111 (UniProt O00471)", "log2 ratio of iodoacetamide-alkyne labeling": 0.297}
{"target": "EPB41L2 C424 (UniProt O43491)", "log2 ratio of iodoacetamide-alkyne labeling": 0.17}
{"target": "FLNB C660 (UniProt O75369)", "sequence (O75369 whole entry, looked up)": "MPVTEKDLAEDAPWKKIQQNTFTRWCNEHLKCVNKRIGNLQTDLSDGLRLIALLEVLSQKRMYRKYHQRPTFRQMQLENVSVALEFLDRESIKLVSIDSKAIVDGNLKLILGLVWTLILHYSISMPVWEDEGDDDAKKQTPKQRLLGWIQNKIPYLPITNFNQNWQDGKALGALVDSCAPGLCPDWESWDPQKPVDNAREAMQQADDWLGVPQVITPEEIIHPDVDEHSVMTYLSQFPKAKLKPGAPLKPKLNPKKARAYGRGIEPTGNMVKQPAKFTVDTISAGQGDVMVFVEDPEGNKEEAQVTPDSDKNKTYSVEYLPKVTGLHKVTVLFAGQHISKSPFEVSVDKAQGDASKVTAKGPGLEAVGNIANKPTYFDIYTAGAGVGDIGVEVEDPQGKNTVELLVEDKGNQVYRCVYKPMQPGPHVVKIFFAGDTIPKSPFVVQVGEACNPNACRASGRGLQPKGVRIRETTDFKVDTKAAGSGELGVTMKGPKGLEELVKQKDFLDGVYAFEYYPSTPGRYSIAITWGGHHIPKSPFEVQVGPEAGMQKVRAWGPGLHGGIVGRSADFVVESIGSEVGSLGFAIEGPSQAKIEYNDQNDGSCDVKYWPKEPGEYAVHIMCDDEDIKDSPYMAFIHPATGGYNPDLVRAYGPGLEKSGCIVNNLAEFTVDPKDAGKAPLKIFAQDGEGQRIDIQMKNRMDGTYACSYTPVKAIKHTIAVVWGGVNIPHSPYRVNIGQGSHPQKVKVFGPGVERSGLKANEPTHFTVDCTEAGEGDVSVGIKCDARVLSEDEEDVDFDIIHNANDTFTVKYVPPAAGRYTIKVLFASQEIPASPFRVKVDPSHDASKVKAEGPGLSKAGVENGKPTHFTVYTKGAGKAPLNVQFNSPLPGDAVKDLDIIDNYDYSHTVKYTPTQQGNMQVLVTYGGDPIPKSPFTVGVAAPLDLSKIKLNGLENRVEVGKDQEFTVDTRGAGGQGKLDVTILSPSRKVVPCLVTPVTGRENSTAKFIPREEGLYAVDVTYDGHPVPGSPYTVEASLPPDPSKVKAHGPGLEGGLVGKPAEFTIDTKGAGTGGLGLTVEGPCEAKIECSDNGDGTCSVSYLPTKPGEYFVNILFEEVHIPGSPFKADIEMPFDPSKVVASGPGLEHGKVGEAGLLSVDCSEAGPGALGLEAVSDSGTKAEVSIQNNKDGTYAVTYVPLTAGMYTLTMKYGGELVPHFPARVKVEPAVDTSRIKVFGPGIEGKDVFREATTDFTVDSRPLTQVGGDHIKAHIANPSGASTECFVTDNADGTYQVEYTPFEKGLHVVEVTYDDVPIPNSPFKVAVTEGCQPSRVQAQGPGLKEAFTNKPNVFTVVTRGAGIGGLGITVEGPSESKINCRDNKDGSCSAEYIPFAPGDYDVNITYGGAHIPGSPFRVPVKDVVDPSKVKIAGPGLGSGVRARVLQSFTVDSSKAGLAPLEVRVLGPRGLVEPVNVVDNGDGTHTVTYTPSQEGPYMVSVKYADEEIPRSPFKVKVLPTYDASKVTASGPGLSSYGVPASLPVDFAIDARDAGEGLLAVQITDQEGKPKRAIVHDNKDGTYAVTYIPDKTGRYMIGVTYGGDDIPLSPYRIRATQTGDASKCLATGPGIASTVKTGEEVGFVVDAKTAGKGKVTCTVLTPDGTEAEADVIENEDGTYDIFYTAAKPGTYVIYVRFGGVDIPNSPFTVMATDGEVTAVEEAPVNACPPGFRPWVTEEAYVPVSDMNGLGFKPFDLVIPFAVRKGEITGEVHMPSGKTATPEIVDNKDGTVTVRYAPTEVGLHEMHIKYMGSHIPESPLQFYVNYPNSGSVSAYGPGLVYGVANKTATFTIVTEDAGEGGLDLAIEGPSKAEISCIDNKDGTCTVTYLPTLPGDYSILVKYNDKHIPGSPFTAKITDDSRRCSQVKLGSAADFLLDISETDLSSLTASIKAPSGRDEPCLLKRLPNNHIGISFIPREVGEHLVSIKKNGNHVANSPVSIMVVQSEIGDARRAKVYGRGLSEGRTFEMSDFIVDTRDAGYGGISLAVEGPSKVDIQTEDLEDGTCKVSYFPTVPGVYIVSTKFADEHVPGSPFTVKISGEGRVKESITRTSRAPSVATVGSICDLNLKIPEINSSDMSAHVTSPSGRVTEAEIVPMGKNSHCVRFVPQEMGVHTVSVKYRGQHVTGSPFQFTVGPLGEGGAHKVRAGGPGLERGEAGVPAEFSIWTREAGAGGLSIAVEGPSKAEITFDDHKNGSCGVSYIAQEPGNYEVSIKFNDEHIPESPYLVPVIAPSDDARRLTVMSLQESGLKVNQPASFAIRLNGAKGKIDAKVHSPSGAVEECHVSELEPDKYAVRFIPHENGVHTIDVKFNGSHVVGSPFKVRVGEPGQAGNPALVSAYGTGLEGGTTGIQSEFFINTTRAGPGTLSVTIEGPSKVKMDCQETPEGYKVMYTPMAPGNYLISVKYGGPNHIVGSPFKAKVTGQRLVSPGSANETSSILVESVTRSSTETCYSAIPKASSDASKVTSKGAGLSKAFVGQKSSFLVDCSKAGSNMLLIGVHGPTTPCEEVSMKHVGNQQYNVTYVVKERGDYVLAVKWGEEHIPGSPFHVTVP", "log2 ratio of iodoacetamide-alkyne labeling": 0.476}
{"target": "DKC1 C74 (UniProt O60832)", "log2 ratio of iodoacetamide-alkyne labeling": 0.427}
{"target": "PHGDH C369 (UniProt O43175)", "log2 ratio of iodoacetamide-alkyne labeling": "1.78 (active)"}
{"target": "UniProt O75528_C7", "log2 ratio of iodoacetamide-alkyne labeling": "1.05 (active)"}
{"target": "TIPRL C87 (UniProt O75663)", "log2 ratio of iodoacetamide-alkyne labeling": "1.32 (active)"}
{"target": "UniProt O15042_C291", "log2 ratio of iodoacetamide-alkyne labeling": "1 (active)"}
{"target": "OGT C620 (UniProt O15294)", "log2 ratio of iodoacetamide-alkyne labeling": "1.35 (active)"}
{"target": "WDR46 C456 (UniProt O15213)", "log2 ratio of iodoacetamide-alkyne labeling": 0.493}
{"target": "PMPCB C419 (UniProt O75439)", "log2 ratio of iodoacetamide-alkyne labeling": 0.112}
{"target": "UniProt O14628_C178", "log2 ratio of iodoacetamide-alkyne labeling": "1.09 (active)"}
{"target": "NVL C391 (UniProt O15381)", "log2 ratio of iodoacetamide-alkyne labeling": 0.0922}
{"target": "SASH1 C406 (UniProt O94885)", "log2 ratio of iodoacetamide-alkyne labeling": "1.19 (active)"}
{"target": "DNM1L C367 (UniProt O00429)", "log2 ratio of iodoacetamide-alkyne labeling": 0.986}
{"target": "UniProt O94822_C498", "log2 ratio of iodoacetamide-alkyne labeling": 0.086}
